Source: PubChem BioAssay (NCI)
Compounds without any hit were thinned out: in the full panel of roughly 83,000, 20% have a hit.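 The endpoint reported here, percent growth, reads 100 for growth as untreated, 0 for no net growth and -100 for all cells dead.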 Unmarked numbers belong to inactive results. Calls of active or inactive are those of the source. How the source made its calls: active means growth percent below 10; inactive means the rest.

system: MALME-3M melanoma; test: NCI-60 one-dose screen, 48 h (100 = growth as untreated, 0 = no growth, -100 = all killed); details: 10 µM unless noted

Row | Compound | growth
1 | CCCCN(CCCC)c1ccc(C(=N)c2ccc(N(CCCC)CCCC)cc2)cc1 | -64.5% (active)
2 | Clc1ccc(-c2nc3ccccc3s2)cc1Cl | 114%
3 | Cc1nc2c3c(ncn2n1)Oc1c(c(=O)[nH]c2ccccc12)C3c1ccc(Cl)cc1 (stereo not drawn) | 105%
4 | O=C(NNC(=S)Nc1ccccc1)c1cc2ccc1CCc1ccc(cc1)CC2 | 74.8%
5 | O=C(Nc1ccc2c(c1)OCCO2)C(=O)c1c[nH]c2ccccc12 | 46.6%
6 | COc1ccc2c(c1)C(c1cc(OC)c3c(c1)OCO3)C1=C(COC1=O)N2 (stereo not drawn) | 54.2%
7 | Fc1ccc(Nc2nc(NCCNc3ccnc4cc(Cl)ccc34)nc(N3CCOCC3)n2)cc1 | -63.1% (active)
8 | S=c1[nH]nc(-c2cc3ccc2CCc2ccc(cc2)CC3)n1-c1ccccc1 | 100%
9 | CC(C)(C)NCCC(O)c1cc2c(Cl)cc(Cl)cc2c2cc(C(F)(F)F)ccc12 (stereo not drawn) | -53.3% (active)
10 | COc1ccc2cc(-c3ccc(-c4ccc(C(=N)N)cc4)s3)ccc2c1 | 104%
11 | CCN(CC)CCC(CNc1c2ccc(Cl)cc2nc2ccc(OC)cc12)c1ccccc1 (stereo not drawn) | -85.1% (active)
12 | Cc1ccc(S(=O)(=O)C2=C3C(=C(c4ccccc4)c4ccccc43)CN(S(=O)(=O)c3ccc(C)cc3)C2)cc1 | 72%
13 | Cc1ccc(S(=O)(=O)NCCNc2nccc(-c3c(-c4cccc(N)c4)nc4sccn34)n2)cc1 | 106%
14 | CC(C)NCCCNC1=C(Cl)C(=O)c2ccccc2C1=O | -78% (active)
15 | COc1cccc(CC(C)=C(c2ccc(OCCN(C)C)cc2)c2ccc(OCCN(C)C)cc2)c1 | -93% (active)
16 | S=c1[nH]nc(-c2cc3ccc2CCc2ccc(cc2)CC3)n1C1CC1 | 97%
17 | COc1ccc(Nc2[nH]n3c(=O)cc(-c4ccccc4)nc3c2C(=O)Nc2ccc(C)cc2)c(OC)c1 | 91.6%
18 | O=c1[nH]c2ccc(Br)cc2c2c1C(c1ccc(Cl)cc1)c1c(ncn3nc(-c4ccco4)nc13)O2 (stereo not drawn) | 77.5%
19 | COc1cc(-c2nn(-c3cccc(NC(=O)Nc4cc(C(F)(F)F)cc(C(F)(F)F)c4)c3)cc2-c2ccncc2)ccc1Cl | -10.7% (active)
20 | COc1cc(/C=C/C(=O)N2CCN(C(=O)/C=C/c3cc(OC)c(OC)c(OC)c3)CC2)cc(OC)c1OC | 127%

Row | Compound | growth
21 | CCN(CC)CCOC(=O)C(c1ccccc1)(c1ccccc1)C(C)C | 95.1%
22 | C=C[C@@H]1C[C@H](O)Cc2c(C)cc(C)cc2N1 | 103%
23 | N=C(N)c1ccc(-c2cc(Cl)cc(Cl)c2)cn1 | 95.8%
24 | CCCCCCCCCCCCNC(=O)[C@H]1CSC(c2ccsc2)N1 (stereo partly drawn) | -69.9% (active)
25 | O=C(NCc1cn(Cc2cccc(Oc3ccccc3)c2)nn1)c1cccnc1Nc1ccc(F)cc1 | 67.5%
26 | CCN1CCN(CC(=O)N2c3cccc4cccc(c34)N(C(=O)CN3CCN(CC)CC3)C2c2cn(-c3ccccc3)nc2-c2cccc([N+](=O)[O-])c2)CC1 | -91.3% (active)
27 | O=S(=O)(NCCCNc1nccc(-n2ccc3cccnc32)n1)c1ccc(Br)cc1 | 118%
28 | COC(=O)C(Sc1ccc(Cl)cc1)C1SC(=S)N(Cc2ccccc2)C1=O (stereo not drawn) | 98.9%
29 | Cc1ccc2[nH]c(=O)c3c(c2c1)Oc1ncn2nc(-c4ccco4)nc2c1C3c1ccc(Cl)cc1 (stereo not drawn) | 96.3%
30 | c1ccc(-c2cn(-c3ccccc3)c(-c3ccccc3)n2)cc1 | 95%
31 | CCN(CC)CCCC(C)Nc1c2ccc(Cl)cc2nc2cc(OC)c(OC)cc12 (stereo not drawn) | -74.1% (active)
32 | CN(C)c1cccc2c(S(=O)(=O)/N=C(\N)Nc3nc4ccccc4s3)cccc12 | 73.7%
33 | O=C(Nc1ccc(Cl)c(Cl)c1)NS(=O)(=O)c1cnccc1Oc1ccc(F)cc1 | 41.2%
34 | Cc1ccc2nc(Cl)cc(=O)n2c1 | 135%
35 | Cn1ccc(=O)c(S(N)(=O)=O)c1 | 95.5%
36 | COc1ccc(-c2c(N)n[nH]c2-c2cc3c(c(OC)c2OC)OCO3)cc1 | 97.8%
37 | CC(=O)Oc1csc(N(C(C)=O)c2cccc(C(F)(F)F)c2)n1 | 88.8%
38 | C=C1CCC2C3(C)COC(C)(C)OC3CCC2(C)C1C/C=C1/C(=O)OCC1Oc1ccccc1OC (stereo not drawn) | 112%
39 | COc1ccc(/C=C\c2cc(OC)c(OC)c(OC)c2)cc1OC(=O)c1cccc(Cn2cc(CCOC(=O)c3cccc(Cn4nnc5c4C(=O)c4ccccc4C5=O)c3)nn2)c1 | 41.5%

system: MDA-MB-231 breast; test: as above; details: 10 µM unless noted

Row | Compound | growth
40 | CCCCN(CCCC)c1ccc(C(=N)c2ccc(N(CCCC)CCCC)cc2)cc1 | -90.3% (active)
41 | Clc1ccc(-c2nc3ccccc3s2)cc1Cl | 68%
42 | Cc1nc2c3c(ncn2n1)Oc1c(c(=O)[nH]c2ccccc12)C3c1ccc(Cl)cc1 (stereo not drawn) | 87.9%
43 | O=C(NNC(=S)Nc1ccccc1)c1cc2ccc1CCc1ccc(cc1)CC2 | 77.2%
44 | O=C(Nc1ccc2c(c1)OCCO2)C(=O)c1c[nH]c2ccccc12 | 28.9%
45 | COc1ccc2c(c1)C(c1cc(OC)c3c(c1)OCO3)C1=C(COC1=O)N2 (stereo not drawn) | 24.4%
46 | Fc1ccc(Nc2nc(NCCNc3ccnc4cc(Cl)ccc34)nc(N3CCOCC3)n2)cc1 | 20.1%
47 | S=c1[nH]nc(-c2cc3ccc2CCc2ccc(cc2)CC3)n1-c1ccccc1 | 95%
48 | CC(C)(C)NCCC(O)c1cc2c(Cl)cc(Cl)cc2c2cc(C(F)(F)F)ccc12 (stereo not drawn) | -74.4% (active)
49 | COc1ccc2cc(-c3ccc(-c4ccc(C(=N)N)cc4)s3)ccc2c1 | 100%
50 | CCN(CC)CCC(CNc1c2ccc(Cl)cc2nc2ccc(OC)cc12)c1ccccc1 (stereo not drawn) | -46.1% (active)
51 | Cc1ccc(S(=O)(=O)C2=C3C(=C(c4ccccc4)c4ccccc43)CN(S(=O)(=O)c3ccc(C)cc3)C2)cc1 | 48.8%
52 | Cc1ccc(S(=O)(=O)NCCNc2nccc(-c3c(-c4cccc(N)c4)nc4sccn34)n2)cc1 | 85.9%
53 | CC(C)NCCCNC1=C(Cl)C(=O)c2ccccc2C1=O | 76.3%
54 | COc1cccc(CC(C)=C(c2ccc(OCCN(C)C)cc2)c2ccc(OCCN(C)C)cc2)c1 | -75.4% (active)
55 | S=c1[nH]nc(-c2cc3ccc2CCc2ccc(cc2)CC3)n1C1CC1 | 99.5%
56 | COc1ccc(Nc2[nH]n3c(=O)cc(-c4ccccc4)nc3c2C(=O)Nc2ccc(C)cc2)c(OC)c1 | 86.2%
57 | O=c1[nH]c2ccc(Br)cc2c2c1C(c1ccc(Cl)cc1)c1c(ncn3nc(-c4ccco4)nc13)O2 (stereo not drawn) | 48.6%
58 | COc1cc(-c2nn(-c3cccc(NC(=O)Nc4cc(C(F)(F)F)cc(C(F)(F)F)c4)c3)cc2-c2ccncc2)ccc1Cl | -92% (active)
59 | COc1cc(/C=C/C(=O)N2CCN(C(=O)/C=C/c3cc(OC)c(OC)c(OC)c3)CC2)cc(OC)c1OC | 82.7%

Row | Compound | growth
60 | CCN(CC)CCOC(=O)C(c1ccccc1)(c1ccccc1)C(C)C | 74.3%
61 | C=C[C@@H]1C[C@H](O)Cc2c(C)cc(C)cc2N1 | 101%
62 | N=C(N)c1ccc(-c2cc(Cl)cc(Cl)c2)cn1 | 85.6%
63 | CCCCCCCCCCCCNC(=O)[C@H]1CSC(c2ccsc2)N1 (stereo partly drawn) | -80.5% (active)
64 | O=C(NCc1cn(Cc2cccc(Oc3ccccc3)c2)nn1)c1cccnc1Nc1ccc(F)cc1 | 42.2%
65 | CCN1CCN(CC(=O)N2c3cccc4cccc(c34)N(C(=O)CN3CCN(CC)CC3)C2c2cn(-c3ccccc3)nc2-c2cccc([N+](=O)[O-])c2)CC1 | -66.1% (active)
66 | O=S(=O)(NCCCNc1nccc(-n2ccc3cccnc32)n1)c1ccc(Br)cc1 | 104%
67 | COC(=O)C(Sc1ccc(Cl)cc1)C1SC(=S)N(Cc2ccccc2)C1=O (stereo not drawn) | 98.9%
68 | Cc1ccc2[nH]c(=O)c3c(c2c1)Oc1ncn2nc(-c4ccco4)nc2c1C3c1ccc(Cl)cc1 (stereo not drawn) | 89.4%
69 | c1ccc(-c2cn(-c3ccccc3)c(-c3ccccc3)n2)cc1 | 94.3%
70 | CCN(CC)CCCC(C)Nc1c2ccc(Cl)cc2nc2cc(OC)c(OC)cc12 (stereo not drawn) | -34.3% (active)
71 | CN(C)c1cccc2c(S(=O)(=O)/N=C(\N)Nc3nc4ccccc4s3)cccc12 | 68.3%
72 | O=C(Nc1ccc(Cl)c(Cl)c1)NS(=O)(=O)c1cnccc1Oc1ccc(F)cc1 | 93.9%
73 | Cc1ccc2nc(Cl)cc(=O)n2c1 | 111%
74 | Cn1ccc(=O)c(S(N)(=O)=O)c1 | 101%
75 | COc1ccc(-c2c(N)n[nH]c2-c2cc3c(c(OC)c2OC)OCO3)cc1 | 83.7%
76 | CC(=O)Oc1csc(N(C(C)=O)c2cccc(C(F)(F)F)c2)n1 | 71.9%
77 | C=C1CCC2C3(C)COC(C)(C)OC3CCC2(C)C1C/C=C1/C(=O)OCC1Oc1ccccc1OC (stereo not drawn) | 103%
78 | COc1ccc(/C=C\c2cc(OC)c(OC)c(OC)c2)cc1OC(=O)c1cccc(Cn2cc(CCOC(=O)c3cccc(Cn4nnc5c4C(=O)c4ccccc4C5=O)c3)nn2)c1 | 21.6%
